In PubChem BioAssay (Tox21):
Records with an inconclusive call do not appear. Activity calls are given as the source filed them. Unless noted, calls follow the shape of the dose curve; as a rule, active = well fitted curve in the direction sought with a large enough effect in the repeat runs; inconclusive = weak or mixed curves; inactive = no such curve, though single readings can be large; an effect the other way counts as inactive or inconclusive.

Legend:
[1] = qHTS assay to identify small molecule antagonists of the estrogen related receptor (ERR) signaling pathway from Tox21 library - cell viability counter screen (AID 1224834); also: nearly all actives have a fitted effect of over 30% in size
Outline: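 Viability readout (CellTiter-Fluor fluorescence, 30 min at 37 C) multiplexed with the ERR assay; cells treated 17.5 h at 37 C with compounds delivered in DMSO.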

[2] = molecular target: Luciferin 4-monooxygenase (Photinus pyralis) (UniProt P08659); assay: qHTS assay to identify small molecule inhibitors of firefly luciferase (AID 1224835); also: series mostly up to about 120 µM; nearly all actives have a fitted effect of over 25% in size
Luciferin 4-monooxygenase (Photinus pyralis), sequence (P08659 whole entry, looked up): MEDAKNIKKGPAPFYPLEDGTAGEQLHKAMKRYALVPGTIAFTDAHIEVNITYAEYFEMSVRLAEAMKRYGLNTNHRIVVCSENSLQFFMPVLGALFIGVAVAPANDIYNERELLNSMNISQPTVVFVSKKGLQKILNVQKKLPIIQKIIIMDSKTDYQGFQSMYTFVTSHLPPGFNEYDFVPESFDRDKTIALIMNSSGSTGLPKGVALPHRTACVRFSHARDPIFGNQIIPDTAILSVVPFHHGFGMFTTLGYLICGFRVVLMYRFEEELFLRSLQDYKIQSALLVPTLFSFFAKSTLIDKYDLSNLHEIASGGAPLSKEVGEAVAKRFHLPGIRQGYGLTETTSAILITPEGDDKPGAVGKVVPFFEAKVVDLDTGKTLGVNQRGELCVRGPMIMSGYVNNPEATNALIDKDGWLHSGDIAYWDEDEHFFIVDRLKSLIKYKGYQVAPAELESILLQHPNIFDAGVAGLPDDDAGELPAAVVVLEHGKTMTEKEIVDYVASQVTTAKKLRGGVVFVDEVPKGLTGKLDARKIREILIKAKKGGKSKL
Outline: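 Inhibition of purified Photinus luciferase is measured by luminescence. Substrate levels (D-luciferin, ATP) sit at their KM values. Each compound is tested in a concentration series.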

[3] = qHTS assay to identify small molecule agonists of the constitutive androstane receptor (CAR) signaling pathway - cell viability counter screen (AID 1224836); also: series mostly up to about 92 µM; nearly all actives have a fitted effect of over 45% in size
Outline: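 Counter screen multiplexed with the CAR reporter readout: HepG2 cells co-transfected with hCAR and the CYP2B6-2.2kb construct receive a 15-concentration compound series and 0.75 uM PK11195 (final), then CellTiter-Fluor fluorescence is read after 23 h.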

[4] = molecular target: Nuclear receptor subfamily 1 group I member 3 (Homo sapiens) (UniProt Q14994); assay: qHTS assay to identify small molecule antagonists of the constitutive androstane receptor (CAR) signaling pathway (AID 1224838);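 also: HepG2 cells stably expressing hCAR with CYP2B6 luciferase reporter stimulated by CITCO; nearly all actives have a fitted effect of over 40% in size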
Nuclear receptor subfamily 1 group I member 3 (Homo sapiens), sequence (Q14994 whole entry, looked up): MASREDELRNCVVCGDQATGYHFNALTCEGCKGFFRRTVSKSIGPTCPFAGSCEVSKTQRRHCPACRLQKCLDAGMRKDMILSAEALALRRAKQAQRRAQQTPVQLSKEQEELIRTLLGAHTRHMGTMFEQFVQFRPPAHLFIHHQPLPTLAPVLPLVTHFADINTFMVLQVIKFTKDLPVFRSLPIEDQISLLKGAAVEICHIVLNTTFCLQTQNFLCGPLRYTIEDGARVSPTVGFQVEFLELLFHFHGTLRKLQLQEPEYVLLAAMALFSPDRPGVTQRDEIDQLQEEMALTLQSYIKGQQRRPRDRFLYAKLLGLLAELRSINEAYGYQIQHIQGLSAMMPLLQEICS
Outline: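 Quantitative HTS in double-stable HepG2-CYP2B6-hCAR cells. After 4 h plating, cells get compound (15 concentrations) and CITCO at 50 nM final, incubate 24 h at 37 C, then ONE-Glo luminescence is read.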

[5] = molecular target: Nuclear receptor subfamily 1 group I member 3 (Homo sapiens) (UniProt Q14994); assay: qHTS assay to identify small molecule agonists of the constitutive androstane receptor (CAR) signaling pathway (AID 1224839); also: series mostly up to about 92 µM; nearly all actives have a fitted effect of over 15% in size
Outline: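 A 15-concentration quantitative screen uses HepG2 cells co-transfected stably with human CAR and CYP2B6-2.2kb reporter. Treatment lasts 24 h with 0.75 uM PK11195 final present; ONE-Glo luminescence is the signal.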

[6] = qHTS assay to identify small molecule antagonists of the estrogen related receptor signaling pathway with the pleiotropic PPARgamma coactivator (PGC) from Tox21 10K library - cell viability counter screen (AID 1224840; active = well fitted cell-killing curve with a large enough effect in the repeat runs, not every such curve was filed as active; also: nearly all actives have a fitted effect of over 40% in size)
Outline: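 Compounds in DMSO, alongside positive and negative controls, were pinned onto PGC/ERR cells (2,000 per well). Exposure lasted 17.5 hours at 37 C, followed by a 30-minute CellTiter-Fluor incubation and fluorescence reading.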

[7] = qHTS assay to identify small molecule agonists of the hypoxia (HIF-1) signaling pathway - cell viability counter screen (AID 1224844; calls by dose curve; also: nearly all actives have a fitted effect of over 50% in size)
Outline: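 Luminescent ATP content (CellTiter-Glo, 30 min, room temperature) served as the viability measure in HRE-bla ME-180 cells exposed to compounds for 17 hrs in low-serum medium (0.5% dialyzed FBS).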

[8] = qHTS assay to identify small molecule agonists of H2AX (AID 1224845; active = well fitted activation curve with a large enough effect in the signal ratio in the repeat runs, not every such curve was filed as active; the % refers to the signal ratio)
Outline: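 Phospho-H2AX Ser139 measured by HTRF (ex 320 nm; em 665 and 620 nm) after 24 hr antibody incubation. Compounds, 15 concentrations, 0.76% DMSO, were applied to CHO-K1 cells for 3hr at 37C before lysis.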

[9] = qHTS assay to identify small molecule agonists of the hypoxia (HIF-1) signaling pathway (AID 1224846; active = well fitted activation curve with a large enough effect in the signal ratio in the repeat runs, not every such curve was filed as active; the % refers to the signal ratio)
Outline: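 Measured by blue/green FRET after loading CCF4-AM: beta-lactamase expressed from a hypoxia response element in ME-180 cells. Test agents were delivered in DMSO and left 17 hrs; cells had been plated 5 hrs earlier in low-serum (0.5% dialyzed FBS) medium.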

[10] = qHTS assay to identify small molecule agonists of H2AX - cell viability counter screen (AID 1224847; calls by dose curve; also: top concentration of the series differs between compounds; nearly all actives have a fitted effect of over 30% in size)
Outline: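 We seed wild-type CHO-K1 cells overnight, treat them for 3 hr at 37C with compounds in 15-concentration series, and quantify remaining viability by CellTiter-Glo luminescence.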

[11] = qHTS RealTime-Glo MT Cell Viability Assay in HepG2 cells - 24 hour (AID 1224867); also: nearly all actives have a fitted effect of over 50% in size
Outline: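 Cell number in HepG2 cultures estimated from NanoLuc luminescence generated by metabolic reduction of a prosubstrate by living cells. The homogeneous, nonlytic format allowed repeated reads at 0, 8, 16, 24, 32 and 40 h of compound exposure.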

[12] = qHTS RealTime-Glo MT Cell Viability Assay in HEK293 cells - 32 hour (AID 1224868); also: top concentration of the series differs between compounds; nearly all actives have a fitted effect of over 50% in size
Outline: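 Homogeneous bioluminescent viability format in HEK293 cells (600 cells/well). Following 5 h at 37 C/5% CO2, 23 nL compound was pintooled; the signal was measured repeatedly during 40 h incubation.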

[13] = A CellTox Green Cytotoxicity Assay to monitor cytotoxicity in HEK293 cells - 0 hour (AID 1224869); also: nearly all actives have a fitted effect of over 50% in size
Outline: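 Each value comes from one timepoint of a single continuous run in which HEK293 cells with CellTox Green were exposed to compound for up to 40 h at 37 C, dye fluorescence rising with cell death.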

[14] = qHTS RealTime-Glo MT Cell Viability Assay in HepG2 cells - 40 hour (AID 1224870); also: nearly all actives have a fitted effect of over 50% in size
Outline: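 Real-time viability: cells seeded at 600 per well together with NanoLuc and cell-permeant prosubstrate, compounds added after 5 h incubation. Luminescence tracked at 0, 8, 16, 24, 32 and 40 h of exposure.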

[15] = molecular target: Thyrotropin receptor (Homo sapiens) (UniProt P16473); assay: qHTS assay to identify small molecule agonists of the thyroid stimulating hormone receptor (TSHR) signaling pathway (AID 1224843; calls by dose curve; also: nearly all actives have a fitted effect of over 45% in size)
Thyrotropin receptor (Homo sapiens), sequence (P16473 whole entry, looked up): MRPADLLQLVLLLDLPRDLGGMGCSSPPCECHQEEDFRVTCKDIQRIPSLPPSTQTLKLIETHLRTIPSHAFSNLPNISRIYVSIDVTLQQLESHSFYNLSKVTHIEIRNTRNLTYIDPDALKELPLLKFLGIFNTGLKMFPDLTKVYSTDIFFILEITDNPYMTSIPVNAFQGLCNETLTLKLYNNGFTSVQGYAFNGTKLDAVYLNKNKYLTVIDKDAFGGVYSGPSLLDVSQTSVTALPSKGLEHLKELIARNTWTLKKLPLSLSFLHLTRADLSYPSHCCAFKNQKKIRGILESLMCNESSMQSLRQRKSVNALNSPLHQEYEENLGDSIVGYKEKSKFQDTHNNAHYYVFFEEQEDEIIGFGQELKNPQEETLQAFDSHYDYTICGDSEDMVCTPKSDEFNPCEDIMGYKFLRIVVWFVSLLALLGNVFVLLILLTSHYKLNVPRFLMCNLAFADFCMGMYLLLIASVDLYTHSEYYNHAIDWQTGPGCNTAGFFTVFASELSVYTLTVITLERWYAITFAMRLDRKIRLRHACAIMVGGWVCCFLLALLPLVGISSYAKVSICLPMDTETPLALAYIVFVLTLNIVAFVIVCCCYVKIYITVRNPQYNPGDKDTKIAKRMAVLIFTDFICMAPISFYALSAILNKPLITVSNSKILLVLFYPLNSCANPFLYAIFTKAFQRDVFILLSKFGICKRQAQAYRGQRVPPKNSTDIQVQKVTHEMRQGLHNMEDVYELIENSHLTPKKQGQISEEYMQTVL
Outline: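 HEK293 cells stably bearing the thyrotropin receptor were plated at 800 cells/well and challenged with compound (30 min, RT). Accumulated cAMP was quantified via cAMP-d2 competing for cryptate-tagged antibody.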

[16] = qHTS assay to identify small molecule antagonists of the constitutive androstane receptor (CAR) signaling pathway - cell viability counter screen (AID 1224837); also: series mostly up to about 92 µM; nearly all actives have a fitted effect of over 45% in size
Outline: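 Fluorescence from CellTiter-Fluor served as the viability signal. Human hepatoma HepG2 cells stably bearing hCAR and CYP2B6-2.2kb received compound plus CITCO (50 nM final) for 23 hr.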

[17] = qHTS assay to identify small molecule antagonists of the estrogen related receptor signaling pathway with the pleiotropic PPARgamma coactivator (PGC) from Tox21 10K library (AID 1224841; call rule not given here)
Outline: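 Compound exposure ran 18 hours at 37 C in PGC/ERR cells (2,000/well) that had first rested 6 hours in a 37 C/5% CO2 incubator. Luciferase activity was then detected with One-Glo after a 30-minute room-temperature step.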

[18] = qHTS assay to identify small molecule agonists of the estrogen related receptor signaling pathway with the pleiotropic PPARgamma coactivator (PGC) from Tox21 10K library (AID 1224842); also: nearly all actives have a fitted effect of over 15% in size
Outline: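 Luminescence from One-Glo (30 min, room temperature) measured after PGC/ERR cells had 18 h at 37 C with pinned compound (23 nL in DMSO). Cells had been seeded at 2,000 per well and pre-incubated 6 h.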

[19] = qHTS assay to identify small molecule antagonists of the estrogen related receptor (ERR) signaling pathway from Tox21 library (AID 1224848); also: nearly all actives have a fitted effect of over 50% in size
Outline: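 Reading was by luminescence 30 min after ONE-Glo addition. Before that, ERR cells at 2,000 per well had rested 6 h at 37 C/5% CO2 and then received pin-tooled compounds in DMSO for 18 h at 37 C.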

[20] = qHTS assay to identify small molecule agonists of the estrogen related receptor (ERR) signaling pathway from Tox21 library (AID 1224849; calls by dose curve; also: nearly all actives have a fitted effect of over 15% in size)
Outline: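 We plated ERR reporter cells, waited 6 h, added compounds in DMSO by pin tool and incubated them 18 h at 37 C. ONE-Glo was then added and luminescence read after 30 min.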

Measured: Potency

C=C[Si](OC(C)=O)(OC(C)=O)OC(C)=O
not listed: [15] | [16] | [17] | [18] | [19] | [20]
inactive: all other assays above

CCCCCCCC1CCCC1=O (configuration not stated)
not listed: [4] | [5] | [7] | [16] | [17] | [18] | [19] | [20]
inactive: all other assays above

[Ca+2]
not listed: [4] | [5] | [8] | [15] | [17] | [18] | [19] | [20]
inactive: all other assays above

COCCOCC(OC)OC
not listed: [16]
inactive: all other assays above

CCCCOCCOC(=O)COc1cc(Cl)c(Cl)cc1Cl
not listed: [10] | [16] | [17] | [18] | [19] | [20]
inactive: all other assays above

N[C@H](C(=O)O)[C@@H](O)c1ccc(O)c(O)c1
not listed: [4] | [5] | [8] | [15] | [17] | [18] | [19] | [20]
inactive: all other assays above

O=C(O)c1cc(C(=O)O)cc(C(=O)O)c1
not listed: [16] | [17] | [18] | [19] | [20]
inactive: all other assays above

CCCCOC(=O)CCC(C)=O
not listed: [10] | [16] | [17] | [18] | [19] | [20]
inactive: all other assays above
